Compound activity (PubChem)
Most compounds without a hit are left out; they make up all but 1.4% or so of the library.
BCR signal inh – blocks chronic active B-cell receptor signaling | Potency, µM (series often up to 46.1 µM), most hits filed as inhibitors | 0.05% of 340,000 active | ABC-DLBCL IkBa-CBG/CBR reporter, luminescence ratio, 4 h; active means well fitted inhibition curve with a large enough effect in the signal ratio, with a control signal flat, not every such curve was filed as active; inconclusive means small, poorly fitted or top-dose-only effect, or effect the other way, or a change in a side signal; the % refers to the signal ratio
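Cell line TMD8 (human ABC DLBCL), stably expressing tet-inducible CBG68-IkBa fusion and CBR; IMDM/0.5% FBS; cpd up to 46 uM; dox induction, 4 h, 37C/5% CO2; dual luminescence; green/red ratio; MG132 control.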
BRCA1 expr up – increases BRCA1 expression; MCF7-BRCA1-FFLuc reporter, luminescence, 48 h; response scale: scaled: vehicle 0%, 10 µM genistein 100%; Potency, µM (highest dose often 46.1 µM), usual class: activators; 1.1% of 380,000 active; further: nearly all actives have a fitted effect of over 80% in size
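MCF7-BRCA1-FFLuc cells, 2000/well in phenol-red-free MEM, attached 2 h then treated 48 h at 37 C. Luciferase luminescence read 15 min after reagent; normalized to genistein maximum activation (10microM) and DMSO, concentration-response fitted.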
IL-2 act – activates IL-2 in a cell-based reporter assay; IL-2 activation reporter assay, cell-based qHTS; stimulated with anti-CD3/CD4/CD28 beads; in transgenic mouse T cells; activation, % (series mostly up to about 46 µM); 0.065% of 360,000 active; in the data active means activation above about 50%; inconclusive means mostly about 30% to 49%
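Quantitative HTS in unstimulated transgenic mouse T cells, with memory T cells as non-tolerant control and PMA/ionomycin as tolerance-bypass control. Compound pretreatment lasted 60 minutes before 18 h bead stimulation; EGFP/DsRed fluorescence read.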
Integrin act MD – activates integrin-mediated alleviation for muscular dystrophy | alpha7betagal myoblasts, beta-gal FDG fluorescence, 48 h | Potency, µM (top dose mostly 38.3 µM), hits mostly activators | 0.064% of 350,000 active; further: nearly all actives have a fitted effect of over 60% in size
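alpha7betagal+/- myoblasts (passage 13, 250/well) treated 48 h at 37C with compounds at 1:260 dilution of DMSO stock. Lysed, then beta-galactosidase activity read as FDG fluorescence (ex 480/em 540) after 30 min, with pre-read for autofluorescence.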
Nrf2 ARE act – activators of Nrf2 (ARE) signaling. AREc32 ARE-luciferase reporter (MCF7-derived line), luminescence, 24 h. Potency, µM (series often up to 46.1 µM), hits mostly activators. 0.31% of 410,000 active. AID 624171; further: nearly all actives have a fitted effect of over 65% in size
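Each well held 1000 AREc32 cells, which were incubated with compound for 24 hr at 37 deg C after overnight attachment, and ARE reporter activity was quantified by firefly luciferase luminescence.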
N370S GC mod – inhibitors or activators of N370S glucocerebrosidase for Gaucher disease. N370S GC spleen homogenate, 4MU-glucoside fluorescence. Potency, µM (top dose mostly 59.4 µM), most hits filed as inhibitors. P04062. 0.092% of 330,000 active
A number is an active result; i = inactive; ? = inconclusive; nt = no result given; [ ] = remark or other dose. Unless noted, the call rests on the fitted dose curve; in most records, active means well fitted curve in the direction sought with a large enough effect; inconclusive means small, poorly fitted or top-dose-only effect, or another doubt; inactive means no such curve, though single readings can be large; an effect the other way counts as inactive or inconclusive.

SMILES | BCR signal inh | BRCA1 expr up | IL-2 act | Integrin act MD | Nrf2 ARE act | N370S GC mod
Cc1cccc(C=NOCCc2ccccc2)n1 | nt | 10µM | i | i | i | nt
COc1ccc(NC(=O)CSc2nc(SC)ns2)cc1 | ? | 4.5µM | i | i | i | i
COc1ccc(-c2nnc(-c3cccnc3)o2)cc1 | i | ? | i | i | i | i
CN(C)c1ccc(N=Cc2nc(-c3ccccc3)oc2OC(=O)c2cccc(Br)c2)cc1 | ? | 3.2µM | i | i | i | i
CCOC(=O)Cc1ccc(NC(=O)Nc2cccc(OCc3cc(=O)n4cc(C)ccc4n3)c2)cc1 | nt | nt | nt | nt | i | nt
CC(C)(C)OC(=O)C[C@@H]1C/C=C\C[C@@H](CC(=O)N(CCO)Cc2ccccc2)C(=O)N[C@H](C(C)(C)C)COC1=O | i | i | i | i | i | nt
O=C(c1cc(-c2ccc(Cl)c(Cl)c2)on1)N1CCCCC1 | ? | 3.98µM | i | i | i | i
CCOC(=O)c1sc(=S)n(-c2ccc(OC)cc2)c1N | ? | i | i | i | i | i
COc1ccc(Cl)cc1NC(=O)CC(=O)Nc1cc(Cl)ccc1OC | ? | i | i | 14.1µM | ? | i
COc1ccc(C(=O)Nc2cnc3ccccn3c2=O)cc1 | ? | 4.5µM | i | i | i | i
O=[N+]([O-])c1ccc(Cl)c(S(=O)(=O)/N=C(/Sc2ccc(Br)cc2)c2ccccc2)c1 | nt | i | nt | nt | nt | nt
c1ccc(-c2ccc(OCCOCCn3cncn3)cc2)cc1 | ? | 7.1µM | i | i | i | i
CCCNC(=O)c1onc(CSc2ccc(F)cc2)c1C(=O)NCCOC | i | i | i | i | i | i
COCCCNC(=S)NNC(=O)c1ccc(C(C)(C)C)cc1 | i | i | i | i | i | i
O=C(Cc1ccccc1)n1nc(-c2ccco2)nc1SCc1ccccc1 | ? | 11µM | i | i | i | i
CC(=O)Nc1ccc2nc(NC(=O)c3cccs3)sc2c1 | ? | i | i | i | i | i
CCn1c(COc2ccccc2C)nnc1SCC(=O)CC(=O)Nc1ccccc1 | i | i | i | i[7.66 µM] | i | i
CNCCCOc1ccc2c(c1)CCC2 | ? | 11.2µM | i | i | i | i
CCOc1cc(/C=C/C(=O)c2ccc3c(c2)OCCO3)ccc1OCC(=O)N(C)C | ? | i | i | i | 11µM | i
CC(=O)c1ccc(NC(=O)CSc2nccn2C)cc1 | ? | 11.2µM | i | ? | i | i
FC(F)(F)c1cccc(-c2nc(-c3ccncc3)no2)c1 | ? | i | i | i | 11µM | i
CCc1ccccc1NS(=O)(=O)c1ccc(NC(=O)N2CCCC2)cc1 | nt | nt | nt | nt | i | nt
Cc1ccc(-c2cc(C(=O)NCc3cccs3)no2)cc1 | i | 4.47µM | i | i | i | i
Cc1cc2nc(-c3ccc(C#N)cc3)c(Cc3ccsc3)n2c(C)c1Br | nt | i | i | nt | i | nt
O=C(CN1CC(=O)Oc2ccccc21)OCC(=O)c1cccc(Br)c1 | ? | i | i | i | 13µM | i
SMILES | BCR signal inh | BRCA1 expr up | IL-2 act | Integrin act MD | Nrf2 ARE act | N370S GC mod
CCOC(=O)c1csc(NC(=O)c2cccs2)n1 | ? | 7.94µM | i | i | i | i
O=C(COC(=O)c1ccco1)Nc1cccc(Br)c1 | i | i | i | i | i | ?
COc1cccc(CN(C(=O)Cn2nnc(-c3ccccc3F)n2)C(C(=O)NC(C)(C)C)c2ccncc2)c1 (centres undefined) | i | i | i | i | i | i
O=[N+]([O-])c1ccccc1/C=N/NC1=NCCN1 | nt | i | i | i | i | nt
O=C(O)c1ccc(-c2ccc(OS(=O)(=O)c3ccccc3F)cc2)cc1 | ? | 12.6µM | i | i | i | i
COc1ccc(N=Cc2nc(-c3ccccc3)oc2OC(=O)c2ccccc2)cc1 | ? | 6.3µM | i | i | i | i
COc1c(F)c(F)c(C(=O)Nc2ccc(N3CCN(C(C)=O)CC3)c(Cl)c2)c(F)c1F | ? | i | i | i | i | 11µM
O=C(/C=C/c1ccc(O)cc1)c1cccs1 | nt | nt | nt | nt | nt | i
Cn1ccnc1SCC(=O)Nc1ccc2nc(SCC(=O)NC3CC3)sc2c1 | ? | 3.55µM | i | i | i | i
O=C(NCc1cccs1)c1cc(-c2ccc(O)cc2)on1 | ? | 8.91µM | i | i | i | i
O=C(Nc1cccs1)Nc1cccnc1Cl | ? | i | i | i | 11.2µM | i
O=C1c2ccccc2CN1c1ccccc1 | ? | 6.3µM | i | i | i | i
O=C(COc1ccccc1C(=O)Nc1ccccc1)NCCCCc1ccccc1 | nt | i | nt | nt | nt | nt
Cc1cccc(-n2c(C)cc(C(=O)NC3CCCCC3)c2C)c1 | i | ? | i | i | ? | i
Cc1cc2cc(CNC(=O)Nc3ccccc3)ccc2[nH]1 | ? | 11µM | i | i | i | i
O=C(Cc1ccc(Cl)cc1)NCC(c1cccs1)S(=O)(=O)c1ccc(F)cc1 (centres undefined) | ? | nt | nt | nt | i | nt
COc1ccc(/C=C2/CCCC(CN(C)C)C2=O)cc1 (centres undefined) | nt | i | i | i | 10µM | nt
COCCNC(=S)N/N=C(\C)CCc1ccc2c(c1)OCO2 | 20µM | i | i | i | i | i
O=C(Nc1ccc(N2CCOCC2)c(Cl)c1)c1cccnc1Cl | ? | i | i | i | i | i
Clc1ccc(-c2nn3c(-c4cc(-c5ccccc5)n[nH]4)nnc3s2)cc1 | nt | i | nt | nt | nt | nt
CCCN1CNc2c(c(=O)[nH]c(=S)n2CCCc2ccccc2)C1 | nt | i | nt | nt | nt | nt
Cc1ccsc1C=Nc1ccc(O)cc1 | ? | i | i | i | ? | ?
O=C(Nc1ccc(Br)cc1)c1cnccn1 | i | 8.9µM | i | i | i | i
S=C(NCCc1ccccc1)Nc1ccc(Cl)cc1 | ? | ? | i | i | i[9.22 µM] | i
COc1ccc(CNC(=O)c2ccc(C(C)(C)C)cc2)cc1 | i | 3.5µM | i | i | i | i
CCc1nnc(NC(=O)c2ccc3c(c2)C(=O)N(C(C)(C)C)C3=O)s1 | i | 14µM | i | i | i | i
O=c1[nH]c(O)c(/C=C2\C=Nc3ccc(Br)cc32)[nH]1 | i | i | i | i | 10µM | i
CC(C)OCCCNC(=O)c1ccc2c(c1)ncn2C1CCCC1 | i | 11µM | i | i | i | i
